Data published in PubChem BioAssay AID1259415 (National Center for Advancing Translational Sciences (NCATS), 2018).
Where “and” joins values, the source holds several entries; their conditions need not be identical. Equal values may be shown once. Screen size: about 410,000 compounds; about 18,000 (4.4%) were called active. Not shown: some 7% with an inconclusive outcome. The list comes from a sample in which actives are over-represented; it also holds similar structures and randomly drawn compounds. A number with no mark means an inactive call. No stated cut-off is given here; in the data, active means activity change below about -60%; inconclusive means no clear call, values can overlap the other calls; inactive means above about -39%.

Experiment: qHTS Assay for inhibitors of the human cytomegalovirus (HCMV)
Details: HFF cells, HCMV-luciferase reporter, 72 h; at 57.5 µM; active compounds read low
In short: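 Steps: HFFs plated, 16 h 37C; compounds added; HCMV-luciferase added to MOI 1 PFU/cell; 72 h 37C; OneGlo reagent, 5 min room temperature; luminescence read, normalized to controls.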
On the % scale 0 is the no-effect control and ±100 the full control effect.

Compared with CC(C)Cn1c(-c2ccc(S(=O)(=O)N3CCOCC3)cc2)csc1=Nc1cc(Cl)ccc1Cl, CC1Cc2cc(S(=O)(=O)CCC(=O)NCc3ccc(Cl)cc3)ccc2N1C(=O)C1CC1 (stereo unspecified) is higher in activity change, negative = inhibition: 0.205% for the first, 4.59% for the second.

Going from CN(Cc1ccccc1)C(=O)c1cn(C)c2ccc(S(=O)(=O)N3CCCCC3)cc2c1=O to CN(Cc1ccccc1)C(=O)CCS(=O)(=O)c1cc(Br)cc2c1N(C(=O)C1CC1)CC2, the activity change, negative = inhibition falls from -4.78% to -14.4%.

First: CCOC(=O)c1c(S(=O)(=O)N2CCCC(C(=O)NCc3ccc(F)cc3)C2)c(C)n(CC)c1C (stereo unspecified)
Second: CC(=O)N1c2ccc(S(=O)(=O)N3CCC(C(=O)NCc4ccc(F)cc4)CC3)cc2CC1C (stereo unspecified)
The activity change, negative = inhibition of the first is higher: -1.02% for the first, -39.5% for the second.

First: Cc1ccc(C2C=C(c3ccc(Cl)cc3)Nc3nc(NC(=O)CCC(=O)O)nn32)cc1 (stereo unspecified)
Second: COc1ccc(CCNc2nc(-c3ccc(Cl)cc3)cc(C(F)(F)F)n2)cc1OC
The activity change, negative = inhibition of the first is lower: -19.9% for the first, -19.1% for the second.

First: Cc1ccc(OCC(=O)OCc2cc(=O)n3nc(C4CC4)sc3n2)cc1C
Second: COc1ccc(-c2nn3c(=O)cc(CN4CCN(C(=O)c5ccc(OC)c(OC)c5)CC4)nc3s2)cc1
The activity change, negative = inhibition of the first is higher: -1.4% for the first, -5.09% for the second.

Compared with COc1ccc(-n2ccnc(NCCc3ccc(Cl)cc3)c2=O)cc1OC, Cn1c(=O)[nH]c(=O)c2c1nc(NCCc1ccccc1)n2Cc1ccc(F)cc1 is higher in activity change, negative = inhibition: -27.6% for the first, 26.5% for the second.

First: Cn1c(=O)c2c(nc(NCc3ccccc3)n2CC(N)=O)n(C)c1=O
Second: Cn1c(=O)c2c(nc(NCCc3ccccc3)n2Cc2ccccc2Br)n(C)c1=O
The activity change, negative = inhibition of the first is lower: -13.4% for the first, 6.41% for the second.

Compared with CCOC(=O)c1ccc(NC(=O)Cn2cc(S(=O)(=O)Cc3ccccc3F)c3ccccc32)cc1, CCOC(=O)c1ccc(NC(=O)CC2C(=O)N(c3ccccc3)C(=O)N2Cc2cccs2)cc1 (stereo unspecified) is higher in activity change, negative = inhibition: 0% for the first, 16.8% for the second.

Compared with CCOc1cccc2cc(-c3cn4c(n3)sc3cc(C)ccc34)c(=O)oc12, CCOc1ccc(OCC)c(NC(=O)c2c(C)nn(-c3ccccc3)c2-n2cccc2)c1 is lower in activity change, negative = inhibition: 0.706% for the first, -28.6% for the second.

Compared with CCn1nc(C(=O)Nc2ccc(N3CCOCC3)cc2)c2ccccc2c1=O, COc1cccc(CNC(=O)CCC(=O)N2CC3CCCN3c3ccccc32)c1 (stereo unspecified) is lower in activity change, negative = inhibition: -3.67% for the first, -5.74% for the second.

First: CCOc1cc(-c2nnc(SCC(=O)NC3CCCCC3)nc2-c2ccc(OC)c(OCC)c2)ccc1OC
Second: COc1ccc(NC(=O)CSc2nc3ncccc3[nH]2)c(OC)c1
The activity change, negative = inhibition of the first is lower: 8.79% for the first, 9.48% for the second.

Compared with Cc1cc(NC(=O)C2CCC(CNS(=O)(=O)c3ccc(Br)s3)CC2)ccc1Br (stereo unspecified), CC(=O)N1c2ccc(S(=O)(=O)N3CCCC(C(=O)Nc4cccc(F)c4)C3)cc2CC1C (stereo unspecified) is lower in activity change, negative = inhibition: -4.58% for the first, -31.3% for the second.

Compared with COc1cccc(N2CC(NS(=O)(=O)c3ccc(Cl)cc3)CC2=O)c1 (stereo unspecified), COc1cccc(N2CCN(S(=O)(=O)c3ccc4c(c3)CCCN4C(C)=O)CC2)c1 is higher in activity change, negative = inhibition: -10.8% for the first, -9.24% for the second.

Going from O=C(COC(=O)C1(c2ccc(F)cc2)CCCC1)N1CCNC1=O to CN(C)S(=O)(=O)c1cccc(NC(=O)COC(=O)C2(c3ccccc3F)CCCC2)c1, the activity change, negative = inhibition falls from -24.2% to -26.2%.

Compared with COc1ccc(S(=O)(=O)c2c(Nc3cccc(Cl)c3)sc(C(=O)c3ccccc3)c2N)cc1, COc1ccc(C2N=C(N)N=C(N)N2c2ccccc2)cc1OC (stereo unspecified) is lower in activity change, negative = inhibition: 20.4% for the first, 14% for the second.

Going from N#C/C(=C(\O)CCl)c1nnc2n1CCCCC2 to N#C/C(=C(\O)C(F)(F)F)c1nnc2n1CCCCC2, the activity change, negative = inhibition rises from -20.4% to -0.374%.

Going from CNS(=O)(=O)c1ccc2c(c1)[nH]c(=S)n2C to CC(=O)N1c2ccc(S(=O)(=O)N3CCCC(C(=O)Nc4ccc(C)cc4C)C3)cc2CC1C (stereo unspecified), the activity change, negative = inhibition rises from -5.5% to 33.5%.

Compared with Cc1ccccc1OCc1ccc(-c2nc(C#N)c(N3CCCCC3)o2)o1, O=C(CCc1nc(CN2CCN(S(=O)(=O)c3ccc(Cl)cc3)CC2)no1)N1CCCCC1 is higher in activity change, negative = inhibition: -23.6% for the first, 30.2% for the second.

First: Cc1ccc(N2CCN(C(=O)CCc3c(C)nc4c(c3C)c(=O)n(C)c(=O)n4C)CC2)c(C)c1
Second: CC[C@]12c3[nH]c4ccc(OC)cc4c3CCN1C(=O)C(CC(=O)NCCN1CCOCC1)C[C@@H]2C(=O)N1CCN(C(=O)C2CC2)CC1 (stereo partly specified)
The activity change, negative = inhibition of the first is lower: -5.59% for the first, 3.72% for the second.

Going from CC(=O)N1CCCc2cc(S(=O)(=O)N3CCC(C(=O)NC4CCCCC4)CC3)ccc21 to Cc1noc(/C=C/N(C)C)c1S(=O)(=O)N1CCCC(C(=O)Nc2cccc(F)c2)C1 (stereo unspecified), the activity change, negative = inhibition falls from 6.82% to 4.81%.

Compound O=C(CSc1nc(=O)n(Cc2cccnc2)c2c1CCC2)Nc1ccc(F)cc1F has an activity change, negative = inhibition of -15.2%.

For CCn1c(NCCc2ccc(OC)c(OC)c2)nc2c1c(=O)n(C)c(=O)n2C, the activity change, negative = inhibition was -71.3% (active).
For Cn1c(=O)c2c(nc(NCCc3ccccc3)n2Cc2ccccc2)n(C)c1=O, the activity change, negative = inhibition was -84.2% (active).
In the case of COc1ccc(NC(=O)C2CCC(CNS(=O)(=O)c3csc(C(N)=O)c3)CC2)cc1OC (stereo unspecified), the activity change, negative = inhibition is reported as -65.3% (active).
With CC(=O)Nc1ccc(S(=O)(=O)NCC2CCC(C(=O)NCCc3ccccc3)CC2)cc1 (stereo unspecified) the activity change, negative = inhibition was 0% and -12.6%.
For NS(=O)(=O)c1ccc(NC(=O)COC(=O)C2(c3ccc(F)cc3)CCCC2)cc1, the activity change, negative = inhibition was -61.5% (active).
With O=S(=O)([N-]c1nc2ccccc2nc1-[n+]1ccc(Cc2ccccc2)cc1)c1ccc(Br)s1 the activity change, negative = inhibition was -110% (active).
For N#C/C(=C/c1cccc([N+](=O)[O-])c1)c1nnc2n1CCCCC2, the activity change, negative = inhibition was -95.5% (active).
For CC(=O)N1c2ccc(S(=O)(=O)N3CCCC(C(=O)Nc4cccc(Cl)c4)C3)cc2CC1C (stereo unspecified), the activity change, negative = inhibition was -62.5% (active).
For CC(=O)N1c2ccc(S(=O)(=O)N3CCCC(C(=O)NCc4ccc(Cl)cc4)C3)cc2CC1C (stereo unspecified), the activity change, negative = inhibition was -75.8% (active).
With CC(=O)N1CCCc2cc(S(=O)(=O)N3CCCC(C(=O)N4CCN(c5cccc(Cl)c5)CC4)C3)ccc21 (stereo unspecified) the activity change, negative = inhibition was -72.9% (active) and -95.8% (active).
